Only a selection was taken, and hits are over-represented in it overall.
Pf Dd2 inh = qHTS Primary assay for Inhibitors of Plasmodium falciparum Dd2 growth in vitro; P. falciparum Dd2 growth, SYBR Green, 72 h; Potency, µM (titrated, usually from 28.9 µM), inactives show at the top dose activity, negative = inhibition, actives largely listed as inhibitors; 4.3% of 120,000 active; AID 1347417, 2020; active = well fitted inhibition curve with a large enough effect;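 also: plate controls were DMSO vehicle for no effect and reference drug for full effect; nearly all actives have a fitted effect of over 65% in size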
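Infected erythrocytes (Dd2, 0.3% parasitemia, 2.5% hematocrit final) are added to compound in RPMI-1640/Albumax II medium, grown 72 h at 37C in low oxygen, then lysed with saponin/Triton-X containing SYBR Green and read by fluorescence.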
The depositor's hits bear a star; i = inactive; [ ] = another dose, or the depositor's remark. Potency is read from the fitted curve at half-maximal effect.

SMILES | Pf Dd2 inh
CCC(=O)N1Cc2ccccc2CC2(CCCCN2Cc2ccccn2)C1 (stereo not drawn) | -19%
CCN(CC)c1ccc2cc(-c3nnc(-c4cccc(Cl)c4)o3)c(=O)oc2c1 | -2%
O=C1NC2(CCCN(C(=O)c3ccc4c(c3)OCO4)C2)Oc2ccccc21 (stereo not drawn) | 36%
CCn1c2ccccc2c2cc(NC(=O)COc3cccc(C)c3)ccc21 | i
CN1CC(=O)N(C2CCCNC2)Cc2c1ncnc2N1CCc2ccccc2C1 (stereo not drawn) | 3%
CC(C)(Cc1ccc(F)cc1)NC(=O)C1CCC(=O)N(Cc2ccccn2)C1 (stereo not drawn) | -21%
COc1ccc(CN2CCCCCNC(=O)[C@@H]3CCC[C@@H]32)cc1Cn1ccnc1 | 8.9µM*
CCOc1ccc(CN2C[C@@H]3C(=O)N(Cc4ccc5c(c4)OCO5)C(=O)[C@@H]3C2)cc1 | -15%
CCc1noc(CN2CCOc3c(O)cc(-c4ccccc4C)cc3C2)n1 | i
COc1ccc(CNC(=O)Cn2c(=O)oc3cc(S(=O)(=O)N4CCC(C)CC4)ccc32)cc1 | -29%
O=C(c1ccccc1)N1CCC(c2nn(-c3ccccc3)c(=O)[nH]2)CC1 | 23%
CCNC(=O)N1CCCC(c2nc(-c3cccnc3)no2)CCNC(=O)CC1 (stereo not drawn) | i
COCCCNC(=O)Cn1nc2c(cc1=O)CCCC2 | -13%
O=C(Nc1ccc2c(N3CCCC3)ncnc2c1)c1cc(F)ccc1F | 3.2µM*
CCNC(=O)Nc1ccc(OCC(=O)NCc2cccs2)nc1 | i
CN1CCC(C(=O)N2Cc3ccccc3CC3(CCCCN3Cc3ccncc3)C2)CC1 (stereo not drawn) | 8.9µM*
Cc1ccc(-c2nnc([C@H]3CCN(C(=O)COc4ccccc4)C3)o2)cc1 | -12%[44.1 µM]
COc1ccc(NC(=O)c2c(NC(=O)c3ccc(Br)cc3)sc3c2CCCC3)cc1 | -9%
CC(=O)c1cccc(-n2c(=O)c3c4c(sc3n(Cc3ccccc3Cl)c2=O)CN(C(C)=O)CC4)c1 | i
CN(C)c1cccc(-c2cnc(Nc3cccnc3)c3c2CCO3)c1 | 13µM*
COc1ccccc1N1CCN(C2CCCN(Cc3nc(C(N)=O)no3)C2)CC1 (stereo not drawn) | -21%
CCCCN1C(=O)[C@@H]2C[C@@H](O)CN2C2(CN(C3CCC(F)(F)CC3)C2)C1=O | -20%[44.1 µM]
C[C@@H]1CN(Cc2nc3c(n2Cc2ccccc2)C(=O)N(Cc2ccccc2F)CCN3)C[C@H](C)O1 | -19%
Cc1cc2nc(-c3cc(NC(=O)c4cc5ccccc5o4)ccc3Cl)oc2cc1C | i
COC(=O)c1sc(-c2ccccc2)cc1NC(=O)c1cccc(Cl)c1 | 451%[5.79 µM]
SMILES | Pf Dd2 inh
CCOc1ccc(CC(=O)NCCc2csc(-c3ccc(Cl)cc3)n2)cc1 | i
Cc1cc2nc(CO[C@H]3CN(Cc4ccc(C(=O)O)cc4)C[C@H]3F)[nH]c2cc1C | i
CC(C)CCC(=O)N1C[C@@H](CO)[C@H](c2nc(-c3ccncc3)no2)C1 | 12%
COc1ccc(S(=O)(=O)N2CCC(c3noc(C4CC4)n3)C2)cc1 (stereo not drawn) | 22%[5.79 µM]
C#CCNC(=O)[C@@H]1Cc2c[nH]c3cccc(c23)[C@H](CC(C)C)N1 | i
CCN(CC)CCNC(=O)c1ccc2c(c1)N(Cc1ccccc1)C(=O)c1ccccc1S2=O (stereo not drawn) | i
CC(C)COc1ccc(C2=NC(c3ccncc3)=Nc3ccc(F)cc3N2)cc1 | -2%
CCOc1ccc(C(=O)N2CCC3(CC2)C(=O)N(C)c2ccccc23)cc1OCC | 13µM*
COc1ccc(N2C(=O)[C@@H]3[C@@H](CCN3C(=O)C(C)(C)C)N(Cc3ccccc3)C2=O)cc1 | -15%[44.1 µM]
COc1ccc(-c2cc(-c3ccc(F)cc3)cn3cncc23)cc1 | 3.2µM*
COc1cccc(C(=O)N2CCC(N3C[C@H](O)C[C@H]3C(=O)NC3CC3)CC2)c1 | -17%
CN1C(=O)C2(CCN(C(=O)c3cccc(F)c3)C2)c2ccccc21 (stereo not drawn) | i
CC1=C(C(=O)OC(C)(C)C)C(c2ccc(Cl)cc2)N2C(CC(=O)N3CCOCC3)=CSC2=N1 (stereo not drawn) | -9%
CCC(=O)NCC1c2cc(OC)c(OC)cc2CCN1C(=O)Nc1cccc(C)c1 (stereo not drawn) | i
CCc1ccc(CNC(=O)c2ccc(CSc3nc4ccncc4n3Cc3ccccc3)cc2)cc1 | 10µM*
COCCc1noc([C@@H]2CC(F)(F)CN2C(=O)c2cc(C)on2)n1 | 34%
COc1ccc2nc(CO[C@H]3CN(Cc4cn(C)c5ccccc45)C[C@H]3F)[nH]c2c1 | -30%[44.1 µM]
COc1ccc2nc3sc(C(=O)Nc4ccccc4F)cc3cc2c1 | 9%
CC(=O)c1ccc(NC(=O)c2nc(-c3ccccc3)n(-c3ccc(Cl)cc3)n2)cc1 | -19%
CCC1Oc2ccc(NC(=O)c3cccc(OC)c3)cc2CN(Cc2ccccc2)C1=O (stereo not drawn) | i
CC1=C(C(=O)Nc2ccccc2)C(c2ccc(F)cc2)n2nc(SCc3cc(C)ccc3C)nc2N1 (stereo not drawn) | 115%
